{
  "source": "PubChem BioAssay (Tox21)",
  "note": "Records with an inconclusive call do not appear. Entries that show only a call come without a potency. The source made the active and inactive calls. The call rests on the fitted dose curve; in most records, active means well fitted activation curve with a large enough effect in the repeat runs; inconclusive means weak or mixed curves, or effect the other way; inactive means no such curve, though single readings can be large or run the other way. Potency means the concentration at half of the fitted maximal effect.",
  "data": [
    {"experiment": "qHTS assay to identify small molecule agonists of the retinoic acid receptor (RAR) signaling pathway (AID 1159553)", "conditions": "C3RL4 RARE luciferase reporter, agonist, 6 h; series mostly up to 73.3 µM", "procedure,_shortened": "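Luminescence from a RARE-driven luciferase reporter in C3RL4 cells served as the read-out, measured after 30 min with detection reagent at room temperature. Compounds in DMSO were applied for 6 hr at 37 C following overnight seeding.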", "values": [
      {"smiles": "CNC(=O)N(C)c1nc2ccccc2s1", "Potency": "2430 nM (active)"},
      {"smiles": "O=C(Oc1ccc(Br)cc1)N1CCN2CCC1CC2", "Potency": "inactive"},
      {"smiles": "O=C1CN2CCOC2(c2ccccc2Cl)c2cc(Cl)ccc2N1", "note": "(stereo not drawn)", "Potency": "inactive"},
      {"smiles": "CC1=C(C(=O)Nc2ccccc2)S(=O)(=O)CCO1", "Potency": "inactive"},
      {"smiles": "Cc1ccccc1CO[C@@H]1C[C@@]2(C(C)C)CC[C@]1(C)O2", "Potency": "inactive"},
      {"smiles": "c1cc2c(c(N3CCNCC3)c1)OCCO2", "Potency": "inactive"},
      {"smiles": "CCC(C)(C)c1cc(-n2nc3ccccc3n2)c(O)c(C(C)(C)CC)c1", "Potency": "inactive"},
      {"smiles": "Cc1cc(C)c(C(=O)P(=O)(C(=O)c2c(C)cc(C)cc2C)c2ccccc2)c(C)c1", "Potency": "inactive"}
    ]}
  ]
}
